Test results from paper PMC4336329 (PLoS ONE, 2015).
The whole screen tested about 310,000 compounds, of which about 14,000 (4.5%) showed an effect of 50% or more. Effects have a minus sign here. Only a selection was taken, and strong results are over-represented in it overall.

Target: human ether-à-go-go-related gene (hERG) potassium channel (human, UniProt Q12809)
Assay: primary screen, population patch clamp on CHO cells stably expressing hERG; higher = less effect of the substance
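Also: peak tail current of the secondary pulse compared with the same well before compound.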

Sequence of human ether-à-go-go-related gene (hERG) potassium channel (Q12809 whole entry, looked up): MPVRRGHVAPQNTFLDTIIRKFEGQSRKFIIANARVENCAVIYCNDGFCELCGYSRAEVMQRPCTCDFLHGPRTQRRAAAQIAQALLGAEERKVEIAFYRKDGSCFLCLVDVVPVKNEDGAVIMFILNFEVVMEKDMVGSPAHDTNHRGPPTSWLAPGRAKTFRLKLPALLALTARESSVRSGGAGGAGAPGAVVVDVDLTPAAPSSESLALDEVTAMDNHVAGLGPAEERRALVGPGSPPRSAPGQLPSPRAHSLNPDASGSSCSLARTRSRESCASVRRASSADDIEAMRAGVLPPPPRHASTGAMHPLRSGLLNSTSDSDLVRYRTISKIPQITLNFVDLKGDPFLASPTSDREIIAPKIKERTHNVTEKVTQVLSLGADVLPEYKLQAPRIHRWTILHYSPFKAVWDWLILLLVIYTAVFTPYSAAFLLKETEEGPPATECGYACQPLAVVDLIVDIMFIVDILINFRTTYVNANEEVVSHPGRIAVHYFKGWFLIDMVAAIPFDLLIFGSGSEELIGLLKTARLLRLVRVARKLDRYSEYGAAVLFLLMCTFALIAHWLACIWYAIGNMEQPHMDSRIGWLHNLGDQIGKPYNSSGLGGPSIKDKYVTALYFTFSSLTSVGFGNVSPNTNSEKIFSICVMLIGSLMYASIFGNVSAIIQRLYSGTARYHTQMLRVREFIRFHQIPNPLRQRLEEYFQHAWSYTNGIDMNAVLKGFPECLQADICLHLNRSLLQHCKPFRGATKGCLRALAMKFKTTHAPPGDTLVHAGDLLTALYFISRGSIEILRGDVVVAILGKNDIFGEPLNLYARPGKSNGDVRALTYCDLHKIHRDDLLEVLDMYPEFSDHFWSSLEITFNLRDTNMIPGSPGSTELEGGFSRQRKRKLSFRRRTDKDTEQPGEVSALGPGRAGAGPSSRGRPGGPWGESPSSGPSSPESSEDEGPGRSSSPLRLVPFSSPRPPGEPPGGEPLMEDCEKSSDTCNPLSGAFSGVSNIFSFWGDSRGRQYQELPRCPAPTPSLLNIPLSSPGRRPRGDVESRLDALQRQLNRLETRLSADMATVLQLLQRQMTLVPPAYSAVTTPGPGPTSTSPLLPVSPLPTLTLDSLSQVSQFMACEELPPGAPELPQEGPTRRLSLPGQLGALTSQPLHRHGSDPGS

Compound | hERG current change (%, negative = inhibition) at 10uM [%]
CC1CCCN(CCCNC(=O)c2ccc(CS(=O)(=O)Cc3cccc(Cl)c3)o2)C1 (stereo not shown) | -40.7
Cc1ccc(OC(=O)c2ccc(N3CCOCC3)c([N+](=O)[O-])c2)cc1 | -4.31
O=C(CSc1nc2ccccc2c(=O)n1-c1ccc(F)c(Cl)c1)Nc1cccc(S(=O)(=O)N2CCOCC2)c1 | 21.8
CCOc1cc2[nH]c(=S)n(CCCC(=O)NCc3ccco3)c(=O)c2cc1OCC | -7.08
CCOC(=O)c1ccc2c(c1)n(CCCS(=O)(=O)[O-])c(/C=C/c1ccc(Cl)cc1)[n+]2CC | -23.1
Cl.O=C(CN1CCN(C2CCCCC2)CC1)Nc1ccccc1-c1ccccc1 | -70.1
O=C(N/N=C/c1cn(-c2ccccc2)nc1-c1ccc(F)cc1)c1ccc(Br)o1 | 27.7
COCc1cc(C)nc(SCC(=O)c2ccc(O)c(O)c2)c1C#N | 6.86
O=C(CN1CCN(c2ccc(Cl)cc2)CC1)Nc1ccc(F)c(F)c1 | -18.7
Cc1ccc(C(c2nnnn2CCc2ccccc2)N2CCSCC2)cc1 (stereo not shown) | -13.5
COc1ccc(NC(=O)COC(=O)c2ccccc2SCC(=O)N2CCCC2)cc1 | -53.9
Cc1ccc(C2=NN(CCC(=O)NCc3ccc4c(c3)OCO4)C(=O)CC2)cc1 | -69.7
CCc1ccc2[nH]c(=O)c(CN(Cc3ccco3)C(=S)NCC3CCCO3)cc2c1 (stereo not shown) | -19
Cc1ccccc1NC(NC(=O)OCCn1c([N+](=O)[O-])cnc1C)C(Cl)(Cl)Cl (stereo not shown) | 2.42
CCN(CC)CCn1c(=N)n(CC(O)c2ccco2)c2ccccc21.Cl (stereo not shown) | -73.2
O=C(O)CCCCCCCCCCP(=O)(c1ccccc1)c1ccccc1 | -7.05
Cc1ccccc1C(=O)Nc1cc(S(=O)(=O)N2CCCCC2)ccc1N1CCN(C)CC1 | -37.4
Cc1cccc(C(=O)N2CCN(c3ncnc4c3cnn4-c3ccccc3)CC2)c1 | -19.4
O=C(O)CN1C(=O)C2C3C=CC(C2C1=O)C1C(=O)N(CC(=O)O)C(=O)C31 (stereo not shown) | 21.8
Cc1nc2ccc(Br)cn2c1C(=O)N/N=C\c1ccccc1[N+](=O)[O-] | 27.6
CCn1c(CS(=O)Cc2ccc(Cl)cc2Cl)nnc1SCc1c(Cl)cccc1Cl (stereo not shown) | -6.78
O=C(c1ccc(F)c(S(=O)(=O)N2CCOCC2)c1)N(CCc1ccccc1)Cc1ccccc1 | -68.3

Compound | hERG current change (%, negative = inhibition) at 10uM [%]
Cc1cc(NC(=O)c2cccc(S(=O)(=O)N3CCC(C)CC3)c2)no1 | 0.978
COc1ccc(OC)c(NC(=O)C2CCCN(S(=O)(=O)c3c(C)noc3C)C2)c1 (stereo not shown) | -16.8
Cn1ccnc1/C(=N\NC(=O)c1ccccc1)c1cccc([N+](=O)[O-])c1 | -68.6
COc1ccccc1OCCC(=O)OCC(=O)Nc1cc(S(=O)(=O)N(C)C)ccc1Cl | -6.26
CC(=O)c1ccc(NC(=O)C2C3CCC(C3)C2C(=O)O)cc1 (stereo not shown) | 17.8
CCOC(CCn1c(SCc2ccc([N+](=O)[O-])cc2)nc2ccccc2c1=O)OCC | -39
N#CCSc1nc2ccccc2c(=O)n1CCCC(=O)NCc1ccco1 | -33.7
COCCNC(=S)N/N=C(\C)c1cccc([N+](=O)[O-])c1 | -70.4
COc1ccc(Nc2c3ccccc3nc3ccccc23)cc1 | -69.6
CCOc1ccc(/C=N/NC(=O)C2(O)c3ccccc3-c3ccccc32)cc1 | 4.13
CSc1ccccc1NC(=O)COC(=O)Cn1cc(C(F)(F)F)ccc1=O | 4.23
CC(C)CN(CCNC(=O)CN1N=C(c2ccc(Cl)cc2)CCC1=O)CC(C)C | -42.4
CC(NS(=O)(=O)OCC(Cl)(Cl)Cl)c1ccccc1 (stereo not shown) | 9.74
Cc1cccc(C)c1NC(=O)CCS(=O)(=O)c1ccc(Br)cc1 | 31.2
CC(C)C(=O)Nc1nnc(SCc2cccc(F)c2)s1 | -8.88
CCCCc1ccc(NC(=O)CSc2nc(=O)n(CCN(CC)CC)c3c2CCCC3)cc1 | -66.7
C=C(C)C1Cc2c(C)nn(-c3ccccn3)c2C1 (stereo not shown) | 11
Cc1ccc(-c2cc(C(=O)NCCCn3ccnc3)c3ccccc3n2)s1 | -70.9
COC(=O)c1ccc(Nc2cc(C)nc3ccccc23)cc1.Cl | -37.3
CSc1cccc(N2CC(C(=O)N(Cc3nnc(-c4ccccc4Cl)o3)C3CC3)CC2=O)c1 (stereo not shown) | -55.5
NNC(=O)c1sc2nc(N3CCOCC3)c3c(c2c1N)CCCC3 | 11
O=C(COC(=O)c1ccccc1Oc1ccccc1)NCc1ccco1 | -19.1

Compound | hERG current change (%, negative = inhibition) at 10uM [%]
O=C(CSc1nc(Nc2ccccc2)nc(N2CCOCC2)n1)N1CCc2ccccc21 | -1.62
Cc1n[nH]c(C)c1CCCCOc1ccc([N+](=O)[O-])cc1 | -16.4
CCNC(=O)NC(=O)CSc1nc2ccccc2n1CC(C)C | -4.02
Cc1c(Cl)cccc1NC(=S)N(CCCN1CCOCC1)Cc1ccco1 | -43.9
Clc1ccc(N=C2SCC3CCCCN23)cc1 (stereo not shown) | -18.3
CCN(CC(=O)NCc1ccc(F)cc1)C(=O)Cc1ccc(OC)cc1 | -63.5
S=C(NCCCN1CCOCC1)NC1CCCC1 | 8.32
Cc1sc2nc(CN3CCOCC3)nc(N3CCOCC3)c2c1C.O=C(O)C(=O)O | -10.8
CC(NC(=O)/C=C/c1ccccc1[N+](=O)[O-])C1CC2CCC1C2 (stereo not shown) | 8.42
CS(=O)(=O)c1nc(S(=O)(=O)c2ccc(Cl)cc2)c(N2CCC(C(N)=O)CC2)s1 | -61.8
CC(=O)c1cc(F)c(N2CCN(C(=O)COc3ccc(F)cc3)CC2)cc1C | -76.3
CCOC(=O)N1CCC(NC(=O)c2ccc(Cl)cc2)CC1 | -14.5
O=[N+]([O-])/C(C(Cl)=C(Cl)Cl)=C(/NC1CC1)Sc1ccccc1 | 7.59
O=C1NNC(=O)C1c1ccccc1 | 25.7
COc1cccc(C(=O)C2CCCN(C(=O)CCc3scnc3C)C2)c1 (stereo not shown) | -12.7
O=C(CN1C(=O)c2ccccc2C1=O)NCCOc1ccccc1 | -2.09
O=C(/C=C/c1cccs1)Nc1sc2c(c1C(=O)O)CCCC2 | 28.5
CCN(CC(=O)NCc1ccc(Cl)cc1)C(=O)c1ccc2cc(OC)ccc2c1 | 3.72
Cc1ccc(CSc2nc3c(c(N(C)C)n2)CCCC3)cc1 | -5.63
CN(C)c1cc(-c2ccc(Br)cc2)oc(=O)c1Cl | 15.5
CN(C)CCN(C(=O)CN1C(=O)c2ccccc2C1=O)c1nc2cc3c(cc2s1)OCO3.Cl | -57
COC(=O)c1ccc2c(c1)C(C)(C)C(/C=C/c1ccccc1O)=[N+]2C.[I-] | -69.5

Compound | hERG current change (%, negative = inhibition) at 10uM [%]
CCC(C)N1C(=O)N(C)C2NC(=O)NC21 (stereo not shown) | -2.9
CCN1CCN(CCn2c(=S)[nH]c3ccccc3c2=O)CC1 | -10.5
O=C(NCc1cccnc1)c1ccc(=O)oc1 | -8.85
CS(=O)(=O)c1ccccc1C(=O)N1CCN(Cc2ccccc2)CC1 | 23.7
COC(=O)c1cc(C(=O)c2cccc(Cl)c2Cl)cn1C | -43.4
CCN(CC)c1ccc(NC(=O)c2cnc3ccccn3c2=O)c(C)c1 | 4.51
COc1ccc(OCC(=O)N2CCN(C(=O)c3cccs3)CC2)cc1 | -43.3
Cc1ccc(NC(=O)CSc2nc(N)c3c4c(sc3n2)CSC(C)(C)C4)cc1 | 14.2
Cc1ccccc1NC(=O)NCCCN1CCN(c2ccccc2)CC1 | -50.7
Cc1nc(N)nc(SCc2ccc([N+](=O)[O-])cc2)c1N | -74.6
CCOCCCNCc1ccc(OCc2ccc(F)cc2)c(OC)c1.Cl | -33.6
COC(=O)c1cc(NC(=O)c2cccs2)ccc1N1CCOCC1 | -1.74
N/C(=N\OC(=O)C12CC3CC(CC(C3)C1)C2)c1ccccc1 | -11.1
CN1CCN(C(=O)C2=C[C@@H](c3ccc(C(F)(F)F)cc3)C[C@@H](OCc3ccc(CO)cc3)O2)CC1 | -52.6
O=C(N/N=C/c1ccccc1)c1ccc(N2CCCC2=O)cc1 | 5.87
Cl.NC(=O)c1c(NC(=O)c2ccccc2)sc2c1CCN(Cc1ccccc1)C2 | 7.85
CCN(Cc1ccccc1)C(=O)Cn1cnc2c1c(=O)n(C)c(=O)n2C | -16.1
N#CCC(=O)N/N=C\c1ccc(OC/C=C/c2ccccc2)cc1 | 14.4
COc1ccc(/C=N/NC(=O)c2cccc(NC(=O)c3ccccc3Cl)c2)cc1OC | -3.89
